# According to the antibiotic and cytotoxicity screens of Wong et al. (2023):
# Hit rate of the full screen: of about 39,000 compounds, about 3,300 (8.5%) were called active. Many of the other results were omitted from the sample, so actives are more common in it than they were.
# Test system: HepG2
# Experiment: cytotoxicity call (relative viability < 0.9)
# Settings: 10 µM
row,Compound,cytotoxicity call
1,COc1ccc(-c2cnc3c(c2)C(=O)N([C@H](C)CO)C[C@H](C)[C@H](CN(C)C(=O)Cc2cccnc2)O3)cc1,inactive
2,C[C@@H]1CCCCO[C@H](CN(C)S(=O)(=O)c2ccccc2)[C@H](C)CN([C@@H](C)CO)C(=O)c2cc(NC(=O)NC3CCCCC3)ccc2O1,inactive
3,Nc1cc(F)ccc1CO,inactive
4,COc1ccc(NC(=O)Nc2ccc3c(c2)[C@@H]2C[C@H](CC(=O)N4CCN(C)CC4)O[C@H](CO)[C@@H]2O3)cc1,inactive
5,C[C@H]1CN([C@@H](C)CO)C(=O)c2cc(Br)cnc2O[C@@H]1CN(C)S(=O)(=O)c1cn(C)cn1,inactive
6,C[C@H](CO)N1C[C@H](C)[C@@H](CN(C)Cc2ccc(C(=O)O)cc2)Oc2ccc(NC(=O)Nc3cccc4ccccc34)cc2CC1=O,inactive
7,C[C@H](CO)N1C[C@H](C)[C@H](CN(C)Cc2ccc(C(=O)Nc3ccccc3N)cc2)Oc2ccc(NC(=O)Nc3ccc4c(c3)OCO4)cc2CC1=O,inactive
8,C[C@H]1CN([C@@H](C)CO)C(=O)c2cc(NC(=O)Cn3cnnn3)ccc2O[C@H]1CN(C)C(=O)Nc1ccccc1,active
9,CC(=O)n1nc(-c2cccnc2)nc1N,inactive
10,CCCNC(=O)c1cc2c(c(-c3cccc(-c4cccc(OC)c4)c3)n1)[C@H](CCO)N([S@@](=O)C(C)(C)C)C2,inactive
11,Cc1noc(C)c1S(=O)(=O)Nc1ccc2c(c1)C(=O)N([C@H](C)CO)C[C@H](C)[C@@H](CN(C)S(=O)(=O)c1cccs1)O2,inactive
12,C[C@@H]1CN([C@@H](C)CO)C(=O)c2cccc(NC(=O)c3cnccn3)c2O[C@H]1CN(C)Cc1ccccc1,inactive
13,C[C@@H]1CCCCO[C@H](CN(C)Cc2ccccc2)[C@@H](C)CN([C@@H](C)CO)C(=O)c2cc(NC(=O)CCCCCC(=O)Nc3ccccc3N)ccc2O1,inactive
14,C[C@H]1CN([C@@H](C)CO)C(=O)c2cc(NC(=O)Nc3ccc(C(F)(F)F)cc3)ccc2O[C@H]1CN(C)C(=O)Nc1ccc(C(F)(F)F)cc1,inactive
15,C[C@H](O)[C@H](O)[C@@H](O)[C@@H](O)/C=N/NC(=O)c1cccc(C(=O)NO)c1,inactive
16,C=CC1=C(C(=O)O)N2C(=O)C(NC(=O)C(=NO)c3csc(N)n3)C2SC1 (stereo unspecified),inactive
17,CN1C(=O)c2cc(NC(=O)c3ccc(F)cc3)ccc2OC[C@H]2O[C@@H](CC(=O)N3CCOCC3)CC[C@H]21,inactive
18,C=CCOC(=O)[C@H]1[C@@H]2C(=O)O[C@@H](c3ccccc3)[C@@H](c3ccccc3)N2[C@@H](c2ccc(OCCOC(=O)[C@@H]3C[C@@H]4C(=O)N[C@@H](CC(C)C)C(=O)N4[C@@H]3c3cccc(OCCO)c3)cc2)[C@]12C(=O)Nc1ccccc12,inactive
19,Cc1noc(C)c1NC(=O)Nc1ccc2c(c1)C(=O)N([C@H](C)CO)C[C@H](C)[C@H](CN(C)Cc1ccc(Cl)c(Cl)c1)OCCCC[C@H](C)O2,inactive
20,Cc1ccc(S(=O)(=O)N(C)C[C@H]2OCCCC[C@H](C)Oc3ccc(NC(=O)Nc4ccccc4)cc3C(=O)N([C@@H](C)CO)C[C@@H]2C)cc1,inactive
21,Cc1cc(C)c2c(c1)[C@@H](N(Cc1cc(C(F)(F)F)cc(C(F)(F)F)c1)c1nnn(C)n1)CCCN2C[C@H]1CC[C@H](C(=O)O)CC1,active
22,C[C@H](CO)N1C[C@H](C)[C@@H](CN(C)Cc2ccc(C(F)(F)F)cc2)Oc2ccc(NC(=O)Nc3cccc4ccccc34)cc2CC1=O,inactive
23,C[C@H]1CCCCO[C@H](CN(C)C(=O)C2CCCCC2)[C@@H](C)CN([C@@H](C)CO)C(=O)c2cc(NC(=O)Nc3ccc(C(F)(F)F)cc3)ccc2O1,inactive
24,C[C@@H]1CCCCO[C@@H](CN(C)S(=O)(=O)c2ccc(Cl)cc2)[C@@H](C)CN([C@H](C)CO)C(=O)c2cc(NC(=O)CCC(F)(F)F)ccc2O1,inactive

row,Compound,cytotoxicity call
1,C[C@@H]1CN([C@@H](C)CO)C(=O)c2cccc(NS(=O)(=O)c3ccc(Cl)cc3)c2O[C@@H]1CN(C)Cc1ccc(-c2ccccc2)cc1,active
2,COC(=O)c1ccc(O)cc1,inactive
3,C[C@H](CO)N1C[C@H](C)[C@@H](CN(C)S(=O)(=O)c2ccc(F)cc2)OCCCC[C@H](C)Oc2ccc(NS(=O)(=O)c3ccc(Cl)cc3)cc2C1=O,inactive
4,Cc1ccc(S(=O)(=O)Nc2ccc3c(c2)C(=O)N([C@@H](C)CO)C[C@H](C)[C@@H](CN(C)Cc2ccc(C(F)(F)F)cc2)OCCCC[C@@H](C)O3)cc1,active
5,C[C@@H]1CN([C@@H](C)CO)C(=O)Cc2cc(NC(=O)Nc3ccc(C(F)(F)F)cc3)ccc2O[C@@H]1CN(C)Cc1ccc2c(c1)OCO2,active
6,C[C@@H]1CN([C@@H](C)CO)C(=O)Cc2cc(NC(=O)Nc3ccc(C(F)(F)F)cc3)ccc2O[C@H]1CN(C)C(=O)NC1CCCCC1,inactive
7,COCC(=O)Nc1ccc2c(c1)C(=O)N(C)[C@@H]1CC[C@H](CC(=O)N3CCc4ccccc4C3)O[C@@H]1CO2,inactive
8,C[C@H](CO)N1C[C@H](C)[C@H](CN(C)Cc2ccc(C(F)(F)F)cc2)OCCCC[C@H](C)Oc2ccc(NC(=O)CCC(F)(F)F)cc2C1=O,inactive
9,CC(C)CC#Cc1ccc2c(c1)O[C@H](CN(C)C(=O)NC1CCCC1)[C@@H](C)CN([C@H](C)CO)S2(=O)=O,inactive
10,C[C@H]1CN([C@@H](C)CO)S(=O)(=O)c2ccc(C#CCN(C)C)cc2O[C@@H]1CN(C)Cc1ccc2c(c1)OCO2,inactive
11,CC(=O)N[C@@H]1[C@@H](O)[C@H](O)[C@H](CO)O[C@@H]1O,inactive
12,Nc1cccc(O)c1,inactive
13,O=C1CSC(=Nc2nccs2)N1,inactive
14,C[C@@H]1CN([C@@H](C)CO)C(=O)c2cc(NC(=O)Nc3ccccc3)ccc2O[C@@H](C)CCCCO[C@H]1CN(C)S(=O)(=O)c1cccc(F)c1,inactive
15,C[C@@H]1CCCCO[C@H](CN(C)C(=O)CCC(F)(F)F)[C@@H](C)CN([C@H](C)CO)C(=O)c2cc(NC(=O)Nc3ccccc3)ccc2O1,inactive
16,CC(C)(C)OC(=O)N1CCNC(=O)C1,inactive
17,C[C@@H]1CN([C@H](C)CO)C(=O)Cc2cc(NC(=O)Nc3cccc4ccccc34)ccc2O[C@H]1CN(C)C(=O)Nc1ccc(C(F)(F)F)cc1,inactive
18,C[C@H](CO)N1C[C@H](C)[C@H](CN(C)Cc2ccc(C(=O)Nc3ccccc3N)cc2)Oc2c(NC(=O)Nc3cccc4ccccc34)cccc2C1=O,active
19,COc1ccc(NC(=O)Nc2ccc3c(c2)C(=O)N([C@H](C)CO)C[C@H](C)[C@H](CN(C)C(=O)Nc2cccc4ccccc24)O3)cc1,inactive
20,Cc1noc(C)c1S(=O)(=O)Nc1ccc2c(c1)CC(=O)N([C@@H](C)CO)C[C@H](C)[C@H](CN(C)S(=O)(=O)c1ccc(F)cc1)O2,inactive
21,C[C@@H]1CN([C@@H](C)CO)C(=O)c2cccc(NS(=O)(=O)c3ccccc3)c2O[C@H]1CN(C)Cc1ccc(-c2ccccc2)cc1,inactive
22,CC(NCCc1ccc(O)cc1)C(O)c1ccc(O)cc1.Cl (stereo unspecified),inactive
23,CCO[C@H]1OC(C(=O)N2CCN(Cc3ccccc3)CC2)=C[C@@H](c2cn(C(C)=O)c3ccccc23)[C@@H]1CCCOC(=O)NCCCCCC(=O)NO,inactive
24,C[C@H](CO)N1C[C@H](C)[C@@H](CN(C)Cc2ccc(Cl)c(Cl)c2)Oc2c(NS(=O)(=O)c3ccc(Cl)cc3)cccc2C1=O,inactive

row,Compound,cytotoxicity call
1,C[C@@H]1CN([C@@H](C)CO)C(=O)Cc2cc(NC(=O)Nc3ccc(C(F)(F)F)cc3)ccc2O[C@H]1CN(C)Cc1ccccc1,inactive
2,COc1ccc(NC(=O)N(C)C[C@@H]2OCCCC[C@@H](C)Oc3ccc(NS(=O)(=O)c4c(C)noc4C)cc3C(=O)N([C@@H](C)CO)C[C@H]2C)cc1,inactive
3,Cc1ccc(S(=O)(=O)N(C)C[C@@H]2OCCCC[C@@H](C)Oc3ccc(NC(=O)Nc4ccccc4)cc3C(=O)N([C@@H](C)CO)C[C@@H]2C)cc1,inactive
4,C[C@@H]1CN([C@@H](C)CO)C(=O)c2cc(NC(=O)CCCCCC(=O)Nc3ccccc3N)ccc2O[C@H]1CN(C)S(=O)(=O)c1cn(C)cn1,inactive
5,Cc1ccc(S(=O)(=O)Nc2ccc3c(c2)C(=O)N([C@H](C)CO)C[C@H](C)[C@@H](CN(C)S(=O)(=O)c2ccc(Cl)cc2)OCCCC[C@@H](C)O3)cc1,active
6,C[C@@H]1CCCCO[C@H](CN(C)S(=O)(=O)c2ccc(Cl)cc2)[C@H](C)CN([C@H](C)CO)C(=O)c2cc(NC(=O)CCC(F)(F)F)ccc2O1,active
7,C[C@@H]1CN([C@@H](C)CO)C(=O)c2cc(C#Cc3ccccc3)cnc2O[C@@H]1CN(C)S(=O)(=O)c1ccccc1F,active
8,C[C@H](CO)N1C[C@H](C)[C@H](CN(C)C(=O)Nc2ccc(-c3ccccc3)cc2)OCc2ccccc2-c2ccccc2C1=O,inactive
9,C[C@H](CO)N1C[C@H](C)[C@H](CN(C)C(=O)Cc2ccccc2)OCCCC[C@H](C)Oc2ccc(NS(=O)(=O)c3ccc(Cl)cc3)cc2C1=O,inactive
10,Cc1c(C(N)=O)nnn1-c1ccc(F)cc1,inactive
11,O=C(C[C@@H]1C[C@H]2c3cc(NC(=O)c4ccc5c(c4)OCO5)ccc3O[C@H]2[C@@H](CO)O1)NCCc1ccccc1,inactive
12,C[C@H]1CN([C@@H](C)CO)C(=O)c2cccc(NS(=O)(=O)c3ccccc3)c2O[C@H]1CN(C)Cc1ccc(Cl)c(Cl)c1,inactive
13,CNC(=O)[C@H]1O[C@H](n2cnc3c(NCc4cccc(I)c4)nc(Cl)nc32)[C@@H](O)[C@@H]1O,inactive
14,C[C@@H]1CCCCO[C@H](CN(C)C(=O)Nc2ccc(C(F)(F)F)cc2)[C@@H](C)CN([C@H](C)CO)C(=O)c2cc(NC(=O)CCC(F)(F)F)ccc2O1,inactive
15,O=C1NCCc2c(O)cccc21,inactive
16,C[C@H](CO)N1C[C@H](C)[C@@H](CN(C)Cc2ccc(-c3ccccc3)cc2)Oc2ccc(NC(=O)Nc3ccc(F)cc3)cc2C1=O,inactive
17,NC1CCCCC1N.O=C1[O][Pt][O]C1=O (stereo unspecified),active
18,O=C(CCNCCO)c1ccccc1,inactive
19,C[C@@H]1CN([C@@H](C)CO)C(=O)Cc2cc(NC(=O)CCCN(C)C)ccc2O[C@H]1CN(C)S(=O)(=O)c1ccc(Cl)cc1,inactive
20,C[C@@H]1CN([C@@H](C)CO)C(=O)Cc2cc(NC(=O)c3ccncc3)ccc2O[C@H]1CN(C)Cc1ccc(-c2ccccc2)cc1,active
21,C[C@@H]1CN([C@H](C)CO)C(=O)Cc2cc(NC(=O)Cc3ccccc3)ccc2O[C@@H]1CN(C)S(=O)(=O)c1ccccc1,inactive
22,O=C(C[C@@H]1C=C[C@@H](NS(=O)(=O)c2ccccc2)[C@@H](CO)O1)NCc1ccncn1,inactive
23,CSc1nn(C)c2cnn(C)c(=O)c12,inactive
